High-throughput results as filed in PubChem.
Most compounds without a hit are left out; they make up all but 7.6% or so of the library.
Giardia kill – Giardia lamblia killing. Giardia lamblia trophozoite viability. activity change, % at 7.66 µM, hits read low. 340,000 tested, 0.15% active; in the data active = activity change below about -80%; inconclusive = between about -30% and that limit;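 also: parasites exposed to compound for two days anaerobically before the ATP read; % is scaled to controls: 0 for no effect and ±100 for the full control effect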
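Trophozoite viability was measured as ATP-dependent luminescence, read 15-30 min after reagent addition. Before that, parasites at 100 cells/well were exposed to compounds for 48 h, anaerobically, at 37 deg C.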
RORg inh – ROR gamma (mouse) transcription inhibition; P51450; Drosophila S2 Gal4-RORgamma UAS-luciferase reporter, 20 h; Potency, µM (top dose mostly 53.6 µM), without a hit: top-dose activity change, negative = inhibition, most hits filed as inhibitors; 310,000 tested, 5.4% active; AID 2551; also: potency is read from the fitted curve at half-maximal effect; % is scaled to controls: 0 for no effect and ±100 for the full control effect; nearly all actives have a fitted effect of over 60% in size
Target sequence (P51450 whole entry, looked up, the tested form may be a part): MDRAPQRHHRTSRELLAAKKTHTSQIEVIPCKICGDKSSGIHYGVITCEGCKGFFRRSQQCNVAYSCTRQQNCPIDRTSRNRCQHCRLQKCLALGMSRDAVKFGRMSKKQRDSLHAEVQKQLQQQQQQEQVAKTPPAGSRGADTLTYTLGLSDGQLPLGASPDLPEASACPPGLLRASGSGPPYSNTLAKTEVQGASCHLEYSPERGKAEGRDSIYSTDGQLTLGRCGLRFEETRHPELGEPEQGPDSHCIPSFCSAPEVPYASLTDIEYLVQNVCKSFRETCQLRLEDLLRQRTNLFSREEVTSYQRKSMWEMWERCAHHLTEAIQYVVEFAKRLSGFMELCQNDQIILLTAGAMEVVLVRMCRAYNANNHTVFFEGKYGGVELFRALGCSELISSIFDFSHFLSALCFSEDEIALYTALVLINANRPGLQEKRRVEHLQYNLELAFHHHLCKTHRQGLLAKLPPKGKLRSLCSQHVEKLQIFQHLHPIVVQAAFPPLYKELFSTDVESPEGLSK
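Luminescence from a UAS-regulated Photinus luciferase reporter in stably transfected Drosophila Schneider cells is measured; decreased signal marks ROR gamma inhibition. Fusion expression is induced by 700 uM copper sulfate for 20 hr.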
ELG1 DNA repair – blocks ELG1-dependent DNA repair in HEK293T cells; HEK293T ELG1-luciferase reporter, luminescence, 16 h; DNA damage induced by 5-fluorouridine; AID 504467; Potency, µM (highest dose often 46.1 µM), for the others: top-dose activity change, negative = inhibition, usual class: inhibitors; 330,000 tested, 2.3% active; also: potency is read from the fitted curve at half-maximal effect; % is scaled to controls: 0 for no effect and ±100 for the full control effect; nearly all actives have a fitted effect of over 55% in size
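HEK293T cells expressing luciferase-tagged ELG1 (2,000/well) received 5-Fluorouridine plus compound or DMSO for 16 hr at 37 °C. Luciferase was read by ONE-Glo luminescence after 30 min at room temperature.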
BRCA1 expr up – increases BRCA1 expression; Potency, µM (titrated, usually from 46.1 µM), inactives show at the highest dose activation, actives largely listed as activators; MCF7-BRCA1-FFLuc reporter, luminescence, 48 h; response scale: scaled: vehicle 0%, 10 µM genistein 100%; AID 624202; 380,000 tested, 1.1% active; also: potency is read from the fitted curve at half-maximal effect; nearly all actives have a fitted effect of over 80% in size
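Luminescence from a BRCA1-driven firefly luciferase in MCF7 cells was the read-out, taken 15 min after substrate addition following 48 h compound exposure at 37 °C. Data were normalized to a 10 microM genistein control and DMSO vehicle.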
p53 reactivation – re-activators of mutant p53 | 320,000 tested, 0.063% active | Potency, µM (series often up to 92.2 µM), for the others: at the highest dose activity change, positive = activation, most hits filed as activators | H1299 p53-A138V BP100-luciferase reporter, luminescence, 24 h; also: potency is read from the fitted curve at half-maximal effect; % of control where 0% means no effect; nearly all actives have a fitted effect of over 45% in size
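p53-null H1299 cells stably carrying temperature-sensitive p53-A138V and a BP100-luciferase reporter were pinned with compounds (4-point, 1:5 series) and held 24 hrs at 37 deg C. Luminescence was read 10 min after detection reagent.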
Gal4-VP16 FLuc – counter-screen for ROR gamma inhibitors: Gal4-VP16 reporter. 310,000 tested, 3.5% active. Drosophila S2 Gal4-VP16 UAS-luciferase, luminescence, 20 h. AID 2546. Potency, µM (series often up to 53.6 µM), for inactives: at the top dose activity, negative = inhibition, usual class: inhibitors;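 also: Gal4-VP16 expression switched on by copper sulfate through the metallothionein promoter; potency is read from the fitted curve at half-maximal effect; % is scaled to controls: 0 for no effect and ±100 for the full control effect; nearly all actives have a fitted effect of over 50% in size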
* hit, by the source's call; ? = inconclusive; / = no result given; [ ] = remark or other dose. Unless noted, calls follow the shape of the dose curve; as a rule, active = well fitted curve in the direction sought with a large enough effect; inconclusive = small, poorly fitted or top-dose-only effect, or another doubt; inactive = no such curve, though single readings can be large; an effect the other way counts as inactive or inconclusive.

SMILES | Giardia kill | RORg inh | ELG1 DNA repair | BRCA1 expr up | p53 reactivation | Gal4-VP16 FLuc
Cc1[nH]nc2c1C(c1ccco1)C(C#N)=C(N)O2 (stereo not drawn) | 5 | ? | 3% | -13% | -2% | 0%
COc1ccc(/C=N/NC(=O)c2ccoc2C)cc1COc1c(C)cccc1C | 20 | 11µM* | ? | -41% | ? | ?
CCNC(=S)Nc1cc(C)ccn1 | 16 | 2.5µM* | ? | 68% | 16% | 5.6µM*
O=S(=O)(Nc1cccc2cccnc12)c1ccc2ccccc2c1 | -2 | 5.6µM* | / | -62% | / | 0.63µM*
Cc1cccc(C)c1NC(=O)N1CCCCCCC1 | -3 | 18% | -3% | 2% | 2% | -3%
O=C(N/N=C/c1ccco1)C1CCCC1 | 0 | -14% | 21% | 12% | -9% | -1%
COc1ccccc1N1CCN(C(=O)c2cc(=O)c3c(C)cc(C)cc3o2)CC1 | 8 | 25% | 26µM* | 5% | 0% | 1%
Cc1ccc(OCc2ccoc2C(=O)O)cc1C | 5 | -11% | ? | 39% | 10% | 1%
COc1ccc(C(C)NC(=S)NCc2ccc(F)cc2)cc1OC (stereo not drawn) | -9 | 13µM* | -4% | -6% | -5% | ?
O=C(c1ccc(-c2cccc(C(F)(F)F)c2)o1)N1CCOCC1 | -8 | 23% | ? | 11µM* | ? | -6%
CCC(C(=O)Nc1nc(C)c(C)s1)c1ccccc1 (stereo not drawn) | 20 | ? | -18% | -38% | 10% | ?
COc1ccc(C)cc1NC(=O)Nc1ccc(Br)cn1 | -26 | 10µM* | 0% | -4%[1.84 µM] | -1% | 5%
CCOC(=O)CNS(=O)(=O)Cc1ccccc1 | 6 | / | 21% | 2% | 8% | /
Cc1cccc(NC(=O)COc2ccc3oc4c(c3c2)CCCC4)c1 | / | / | / | 16% | / | /
Cc1cc(C)nc(N2CCCC(C(=O)Nc3ccc4nc(C)c(C)nc4c3)C2)n1 (stereo not drawn) | 2 | -1% | 12µM* | -7% | -9% | -17%
Cc1ccccc1OCc1nnc(SCC(=O)Nc2ccc3c(c2)oc2ccccc23)n1C | -8 | -24% | 0% | ? | 10% | ?
CCN(CC)c1ccc(/C=N/N=C(c2ccccc2)c2ccccc2)c(O)c1 | -14 | ? | -8% | -35% | -4% | 20µM*
O=c1oc2ccccc2c(Nc2cccc3cccnc23)c1[N+](=O)[O-] | -1 | 11µM* | 6% | -49% | -1% | -20%[10 µM]
O=C(N1CCOCC1)N1CCN(S(=O)(=O)c2ccc(Cl)cc2)CC1 | -23 | -27% | -2% | 0% | 5% | 3%
COc1ccc(C(=O)Nc2ccc3ccccc3c2)cc1OC | -9 | 1% | ? | 5.6µM* | / | 12%
CCOc1ccc2cc(C(=O)c3ccccc3)c(=O)oc2c1 | -13 | 31% | ? | 10µM* | ? | -6%
CCN(CC)S(=O)(=O)c1ccc(-c2nnc(SCC(N)=O)n2CC)cc1 | 2 | 19% | 7% | 8% | 2% | -7%
O=C(CN1CCN(c2nc(-c3ccc(F)cc3)cs2)CC1)NCc1ccc2c(c1)OCO2 | 15 | 26% | ? | -50% | -16% | -22%
Cc1ccc(Cn2c(O)c(N=NC(=S)Nc3ccccc3F)c3ccccc32)cc1 | -7 | 4µM* | 5.2µM* | -42% | 1% | 7.1µM*
COc1cccc(CNc2nc3cc(-c4ccc(F)cc4)sc3c(=O)n2C)c1 | / | / | / | 5% | / | /
CCc1cc2c(=O)c(Oc3ccccc3)c(C)oc2cc1O | -2 | 17% | ? | 13% | 5% | -3%
COc1cc(C(=O)Nc2cccc3cccnc23)cc(OC)c1OC | -17 | -3% | 21µM* | -14% | -6% | -16%
